Tgondii IFNg: blocks Toxoplasma gondii growth in the presence of IFN-gamma; 69,000 compounds, 3.8% hits; activity change, negative = inhibition, % (test concentration not listed); Toxoplasma gondii growth in IFN-gamma-treated host cells; stronger effect = lower value; AID 1259416; in the data active means activity change below about -70%, passing the limit was not always enough;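 further: host cells are HeLa cells infected with Toxoplasma gondii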
An asterisk follows results filed as active; i = inactive; ! = not active in a repeat. This excerpt belongs to a sample that is enriched for hits.

SMILES | Tgondii IFNg
Cn1c(SCc2ccccc2)nnc1C1CCCN1S(C)(=O)=O (stereo unspecified) | -40
O=C(c1ccco1)N1CCc2c([nH]c3ccccc23)C1c1cccnc1 (stereo unspecified) | -44
CCN1c2cc(C)ccc2-n2cccc2C12CCN(C(=O)Nc1ccc(C)cc1Cl)CC2 | 107
Cc1cc(CNC(=O)c2cccc(NCc3ccc(F)cc3)c2)n[nH]1 | 22
CCn1c(-c2cnn(C)c2C)n[nH]c1=O | -6
OCCOc1ccccc1-c1nccn1-c1ccc2c(c1)CCC2 | -3
CC(C)C(=O)N1CCCc2cc(-c3csc(N(C)C(=O)C4CCC4)n3)ccc21 | -10
Cc1nc(-c2ccccc2)nc2c1COCC21CCN(CC(C)C)C1 (stereo unspecified) | -17
Cc1cc(C(=O)Nc2ccc3c(c2)C(=O)N(C)[C@@H]2CC[C@@H](CC(=O)O)O[C@H]2CO3)no1 | 14
Cc1cc(CN(C)CC(=O)NCCc2cccc(Cl)c2)n[nH]1 | 0
CSc1nsc(SC)c1C(=O)Oc1ccccc1N1CCOCC1 | 10
CN(C)C(=O)CN1CCOCC2(CCN(C(=O)Nc3ccc(Cl)cc3)CC2)C1 | 0
O=S(=O)(Cc1ccc(Cl)cc1)CC(O)COc1ccc(F)cc1 (stereo unspecified) | 19
CCN1C(=O)CCc2cc(NC(=O)C3CCCC3)ccc21 | -8
COc1ccc(Cl)cc1C(=O)NCCc1csc(-c2ccc(F)cc2)n1 | -84*
CC(C)=CCC/C(C)=C/COc1ccc2ccc(=O)oc2c1 | 19
NC(=O)C1(N2CCCCC2)CCN(c2ncc(S(=O)(=O)c3ccccc3)c(N)n2)CC1 | 69
CC(C)c1ccc(NC(=O)Cn2c(=O)ccc3cc(S(=O)(=O)N4CCCC4)ccc32)cc1 | -78*
COCC1c2nnn(CC3CC3)c2CCN1C(=O)c1ccncc1 (stereo unspecified) | -11
Cc1cnc2c(C(=O)N3CCCC(c4nc(CC(C)C)no4)C3)cnn2c1 (stereo unspecified) | 206
COCC(=O)NCCc1csc(-c2ccc(Cl)cc2)n1 | -3
OCC1(CCc2ccccc2)CCN(c2ncnc3[nH]ccc23)CC1 | 6
COc1ccc(-c2nc(NCCN3CCOCC3)c3ccccc3n2)cc1 | -58
Cc1ccc(F)cc1NC(=O)N1CCCC(O)(CN(C)C)CC1 (stereo unspecified) | 4
COCCN1CC2(CCN(C(=O)C3CCOCC3)CC2)COc2ccccc2S1(=O)=O | -9
SMILES | Tgondii IFNg
O=C(c1cc2cccnc2n(Cc2ccccc2F)c1=O)N1CCN(c2ccccc2F)CC1 | 36
Cc1nc(-c2ccc(F)cc2)sc1CCNC(=O)c1ccccc1F | -37
Cc1c(Cl)cccc1S(=O)(=O)N1CCc2nc(-c3ccccc3)sc2C1 | -83*
CCc1ccc(NC(=O)Cn2ncc3c(N4CCC(C)CC4)ncnc32)cc1 | 127
O=C(O)CCc1ccc(NCc2cccc(Oc3ccccc3)c2)cc1 | 14
O=C(c1ccco1)N1CCC2(CC1)CN(Cc1cccnc1)CC21CCNC1=O (stereo unspecified) | 4
COc1ccc(-c2nc(Cn3ccn4nc(-c5ccc(Cl)cc5)cc4c3=O)c(C)o2)c(OC)c1 | 150
CCc1ccc(Nc2nc(C(=O)NC3CCCCC3)nc3ccccc23)cc1 | 20
CCCCOc1ccc(S(=O)(=O)N(Cc2ccccc2)Cc2ccccc2)cc1 | -27
Cc1c(Cc2c(Cl)cccc2Cl)c(=O)oc2cc(O)ccc12 | -71*
COc1cccc(C(=O)NCCc2csc(-c3cccc(C)c3)n2)c1 | 366
FC(F)(F)c1cccc(N2CCN(c3nc(-c4ccc(Cl)cc4)nc4ccccc34)CC2)c1 | -22
Cc1cc(C)c(NC(=O)CS(=O)(=O)Cc2c(F)cccc2Cl)c(C)c1 | 27
CCCCCS(=O)(=O)CCCCCCCCCCn1c(-c2ccc(O)cc2)c(C)c2cc(O)ccc21 | -79*
Cc1ccc(CNC(=O)c2nc(Nc3ccccc3)c3ccccc3n2)cc1 | 57
CN1C[C@H]2C3(CCN(Cc4ccco4)CC3)CC[C@@]2(C(=O)N2CCCC2)C1 | 70
CCOc1ccccc1C(=O)Nc1ccc(S(=O)(=O)Nc2cc(C)on2)cc1 | -28
C[C@H](CO)N1C[C@H](C)[C@@H](CN(C)C(=O)Cc2cccnc2)Oc2cc(C#Cc3ccccc3F)ccc2S1(=O)=O | -108*
C=CCNc1ccccc1C(=O)N1CCn2nc(C(=O)N3CCCC3)cc2C1 | 34
CN1CC2(CCN(C(=O)CCCOCc3ccccc3)C2)OC1=O (stereo unspecified) | 3
Cc1cc(CN(C)Cc2nc3ccccc3n2C(C)c2ccccc2)n[nH]1 (stereo unspecified) | -79*
COc1cccc(-c2ccccc2CO)n1 | 2
Cc1oc(-c2ccc(C(=O)NCCC(C)C)cc2)nc1CN1CCN(c2ccccc2)CC1 | -38
C=CCN1CCN(C)C(=O)C12CCN(Cc1cncn1C)C2 (stereo unspecified) | 90
CC(=O)NC12CC3CC(C1)CC(C(=O)NC(C)CCc1ccc(F)cc1)(C3)C2 (stereo unspecified) | 8
SMILES | Tgondii IFNg
O=C1CCc2cc(S(=O)(=O)Nc3cccc4c3CCCC4)cc3c2N1CC3 | -114*
CS(=O)(=O)N1CCOCC2(CCC(Cn3cncn3)O2)C1 (stereo unspecified) | 67
C=CCN1CC[C@@H]2OCC[C@@]2(C(=O)N2CCOCC2)C1 | -54
CCCN(CCC)C(=O)c1cc2cccnc2n(Cc2ccc(F)cc2)c1=O | 6
CS(=O)(=O)N1C[C@H](OCc2cccnc2)[C@@H]2OCCC[C@@H]21 | -27
NC(N)=N/N=C/c1ccc(OS(=O)(=O)c2ccccc2)cc1 | -77*
CCCn1cnc(NC(=O)c2cc(=O)n(C)c(=O)[nH]2)n1 | -1
O=C(c1cc2cccnc2n(Cc2ccccc2F)c1=O)N1CCN(c2ccc(F)cc2)CC1 | -83*
O=C(Cc1ccccc1)NC[C@@H]1CCNC[C@H]1O | 6
CCN1C(=O)CCc2cc(C(=O)N3CCOCC3)ccc21 | 12
O=C(Nc1ccc(Sc2cccs2)cc1)c1ccc(Cl)cc1 | -62
COc1ccc2cc(Br)ccc2c1CC#N | -107*
COc1ccc2[nH]c(=O)c3c(c2c1)OC(C)(C)C=C3 | -83*
COCC#Cc1ccc2c(c1)O[C@H](CN(C)C(=O)C1CCOCC1)[C@H](C)CN([C@H](C)CO)S2(=O)=O | 65
CCn1c(-c2cc(NC(=O)c3cccnc3)n[nH]2)cc2cc(OC)ccc21 | 69
CCOc1cc(CCC(=O)N2CCCc3c(Cl)cc(Cl)c(O)c32)on1 | -87*
COc1ccc(NC(=O)C2C=CCN2)cc1NC(=O)c1ccco1 (stereo unspecified) | 34
O=C(Cn1ncc2c(N3CCN(c4ccccn4)CC3)ncnc21)Nc1ccc(Cl)cn1 | -83*
CC(C)Cc1cc(-c2nc3c([nH]2)CC(C)(C)CNC3=O)on1 | -3
CO[C@H]1/C=C\C=C(/C)C(=O)NC2=CC(=O)C(NCCN(C)C)=C(C[C@@H](C)C[C@H](OC)[C@H](O)[C@@H](C)/C=C(\C)[C@@H]1OC(N)=O)C2=O | -82*!
Cc1nc(-c2cccc(F)c2)sc1CCNC(=O)c1ccc(Cl)cc1 | -4
O=C1C[C@H]2CC[C@@H](CN1)N2c1ccc(C(=O)N2CCCCC2)cn1 | 0
Cc1[nH]cnc1-c1n[nH]c(=O)n1Cc1cccs1 | 9

Assay outcomes as filed in PubChem.
